# Measured values from the OligoGym collection.
# Target: TMEM156
# Assay: pooled miR-30 sensor sort-seq; sequence = guide strand
# Settings: shRNA
# Also: reference of the scale not given here.
row,Sequence,sensor-assay potency score (higher = more potent)
1,TTTTATATCCATCTCCAGGTGC,-0.346
2,TTTATCGATTTCTCCTTGCTTG,0.0129
3,TTGTTGATCTTCCAGTGTGGTT,-1.08

# Target: TMEM158
# Assay: as above
# Settings: shRNA
row,Sequence,sensor-assay potency score (higher = more potent)
1,TAGCAATTTAATCTTTTTGTTT,-1.1
2,TTAAACATCTGCTTTTCGGAAC,-0.542
3,TATAAAACAAATACACAGGATT,-0.653
4,TAGGTCGCACTGGAAGCCCCGC,-0.714
5,TACGGTTCAGCCGCCAGCCCGG,-1.31
6,AAGAGCAGTAGGTCGCACTGGA,0.351
7,TCGCACTGGAAGCCCCGCGGGC,-1.57
8,ATGACCAGGGTCATGAAGCAGG,-1.09
9,TTTTCTGCCATGAATCTAGGGC,-0.129
10,TCCAGGCTGAAGTCTAGGCAGC,-1.79
11,TAACGATAACTACAGCACGAAG,-1.77
12,TGATGTTGCACGGCGCCGCCGC,-0.887

# Target: TMEM18
# Assay: as above
# Settings: shRNA
row,Sequence,sensor-assay potency score (higher = more potent)
1,TATTTCGAAAATAATCTCCAGT,-0.177
2,TAGTCTGTAGCTTCGGGAGGAC,-0.482
3,ATAACCACAATGATCATGGCAT,0.502
4,TATTTAAATAAAACAACGGTTT,-1.16
5,ATCTGTAGTCTGTAGCTTCGGG,-0.359
6,TATATTTATAATTAGTACTAGT,-0.393
7,TAGACTAAGATGACTAGACACA,-0.939
8,ATAATCTCCAGTTCATCGCAGC,-0.328
9,TATAGAAATGAACATCCCCCTG,-1.12
10,TAGCTTCGGGAGGACAAGCAGG,-1.33
11,TTTCAAACCATGAGTCAGCTGG,0.141
12,TCTGTAGTCTGTAGCTTCGGGA,-0.977

# Target: TMEM200C
# Assay: as above
# Settings: shRNA
row,Sequence,sensor-assay potency score (higher = more potent)
1,ATTTTGGTCTTCTTGTCCCGGT,-0.495
2,TTTTGGTCTTCTTGTCCCGGTT,-1.07
3,TTTGCTGCCACTGCTACTGCTG,-0.287
4,TTGAGCTTGTCAGAGTGCAGGT,0.387
5,AATCATGATGAGTTTCTCCTTG,-0.235
6,TTTCACCACCACCACGTCGTTC,-1.27
7,TTGGCTTTCCGCTTGCGCTTGG,0.0739
8,TTCTTGTCCCGGTTCTCGTGGA,-0.413
9,TCCAGTTCTTCTTCTACCCCTA,-0.433
10,TTGACCAGCTACTGCGTCCAAG,-1.14
11,TTGCGCTTGGGTATCTGGCTTG,-0.405
12,TTGTAAACTGCCTCTGCACCGG,-0.336
